Pf Dd2 growth = inhibitors of Plasmodium falciparum Dd2 growth; P. falciparum Dd2 growth, SYBR Green, 72 h; Potency, µM (top dose mostly 28.9 µM), usual class: inhibitors; 120,000 compounds, 4.3% hits; AID 1347417; active = well fitted inhibition curve with a large enough effect; note: nearly all actives have a fitted effect of over 65% in size
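Infected erythrocytes (Dd2, 0.3% parasitemia, 2.5% hematocrit final) are added to compound in RPMI-1640/Albumax II medium, grown 72 h at 37C in low oxygen, then lysed with saponin/Triton-X containing SYBR Green and read by fluorescence.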
Hits are given with their value; - = inactive; [ ] = another dose, or the depositor's remark. Only a selection was taken, and hits are over-represented in it overall.

SMILES | Pf Dd2 growth
Cc1ccccc1-c1cc(C(=O)NCCc2cnc[nH]2)c2c(c1)N(C)CCO2 | -
CC(C)N1C(=O)C2(CCCC2)C1C(=O)NCCCN1CCN(c2ccccc2)CC1 (stereo not given) | -
Cc1ccc(Nc2c(-c3ccccc3O)nc3ccc(Br)cn23)cc1 | -
Nc1c(C(=O)c2ccc(F)cc2)sc(Nc2ccccc2F)c1S(=O)(=O)c1ccc(Br)cc1 | 11.2µM
Cn1cc(C(=O)N2CCN(c3ccccc3)CC2)c(=O)c2cc(S(=O)(=O)N3CCCC3)ccc21 | 1.6µM
Cn1nccc1C(=O)NCCc1noc(-c2ccccc2)n1 | -
O=C(CCn1c(=O)c2cccn2c2cccnc21)N1CCN(c2cccc(C(F)(F)F)c2)CC1 | -
CC(C)C[C@@H]1N[C@H](C(=O)N2CCCC2)Cc2c[nH]c3cccc1c23 | -
O=C(COc1ccccc1)N[C@H]1[C@H](O)[C@H](O)C[C@@H]1c1ccc(N2CCOCC2)nc1 | -
Cc1cc(N)c(-n2cc3c(c2-c2ccc(Br)cc2)c(=O)n(C)c(=O)n3C)cc1C | -
COc1ccc(OC)c(NC(=O)c2ccc3c(c2)C(O)CCCCCN3C)c1 (stereo not given) | -
COc1ccc(CCNC(=O)CC2CCOCC2)cc1OC | -
COc1ccccc1N1CCN(C(CNC(=O)C(=O)NCc2cccnc2)c2cccnc2)CC1 (stereo not given) | -
CN(C)c1ccc(CN2CCCC3(C2)C(=NC2CCCCC2)NC(=O)N3c2cc(F)cc(F)c2)cc1 (stereo not given) | 5.6µM
COC(=O)c1scc(-c2ccc(C)cc2)c1S(=O)(=O)N1CCN(c2ccc(C)cc2C)CC1 | -
CCc1cc(=O)n(CC(=O)N2CCN(c3ccc(OC)cc3)CC2)c(N2CCOCC2)n1 | -
CNC(=O)CCn1ncc2cc(OC3CCc4cccc(-c5c(C)noc5C)c43)ccc21 (stereo not given) | -
Cc1cc2c(cc1CNC1CC(C)(C)Cc3nc(C(C)(C)C)ncc31)OCO2 (stereo not given) | -
Cc1nc2cccnc2n1CC1CCCN(C(=O)Nc2ccc(C(F)(F)F)cc2)C1 (stereo not given) | -
Cc1cccc(CN2CCc3c(n(Cc4cccnc4)n(-c4ccccc4)c3=O)C2)n1 | -
CCCOC(=O)c1ccc(Nc2c(C(=O)OCC)cnc3c(C)cc(Cl)cc23)cc1 | -
CC(C)=CCC1(CO)CCCN(Cc2cc(=O)n3cc(C)sc3n2)C1 (stereo not given) | -
Cc1ccc(Cl)cc1Nc1nn2c(=O)c3ccc(C(=O)Nc4ccc(F)cc4)cc3nc2s1 | -
O=C(CCC1CCCN(Cc2cccn2-c2ccccn2)C1)Nc1ccccc1F (stereo not given) | 7.9µM
COc1ccccc1NC(=O)N1CCCC(Cn2c(C3CC3)nc3cccnc32)C1 (stereo not given) | -
SMILES | Pf Dd2 growth
Cc1ccc(CN2COc3ccc4c(-c5ccccc5)cc(=O)oc4c3C2)cc1 | 0.71µM
COCCN1CC(CO)C2(CCN(Cc3ccc(F)c(F)c3)CC2)C1 (stereo not given) | -
Cn1cnc(S(=O)(=O)N2CCCC(c3nnnn3-c3ccccc3)C2)c1 (stereo not given) | -
COC(=O)c1scc(-c2ccc(C)cc2)c1S(=O)(=O)Nc1cc(C)c(Cl)cc1OC | 8.91µM
COC(=O)N1CCn2c(nnc2-c2ccccc2)C1 | -
O[C@]1(c2ccccc2)CCN(Cc2ccncc2)C[C@H]1N1CCCC1 | 0.71µM
CN(Cc1cccnc1)Cc1nc(C2(O)CCN(C3CCCC3)CC2)cs1 | -
COCCCNC(=O)c1ccc2c(c1)N(Cc1ccccc1)C(=O)c1ccccc1S2 | -
Cc1cnc(-c2ccccc2)n1CCN | -
Cc1ccc(S(=O)(=O)N[C@H]2CO[C@H]3[C@@H]2OC[C@@H]3Nc2nccc(C(C)(C)C)n2)cc1 | -
O=C(NC1CCCCC1)c1cc2c(s1)CCN(C(=O)c1ccc(F)cc1)C2 | -
O=C(NC1CC1)[C@@H]1C[C@H](Oc2ccccc2)CN1C(=O)CC1CCCC1 | -
CC(=O)c1ccc(NC(=O)Cn2c(N3CCc4ccccc4C3)nc(C)cc2=O)cc1 | -
O=c1[nH]c2cccnc2n1C1CCCCC1 | -
CNC(=O)c1cccc(-c2cnc(Nc3cccc(C(F)(F)F)c3)c3c2CCO3)c1 | -
Cc1cccc(C(=O)N2CCc3cc(CNC(=O)c4ccc(Br)o4)ccc32)c1 | 1.3µM
Cc1nc(C(C)C)sc1CNC(=O)C1CCC(=O)N(C2CCCC2)C1 (stereo not given) | -
CC1=C[C@@H](CNC(=O)CC(C)(C)CC(=O)O)[C@H](C(C)C)C[C@H]1Cc1nc2ccc(C)cc2[nH]1 | 8.9µM
CN1CCN(C(=O)c2cnn(-c3ccccc3)c2C2CCN(C(=O)OC(C)(C)C)CC2)CC1 | -
CCC1Oc2ccc(NC(=O)c3ccccc3F)cc2CN(CCc2ccc(OC)c(OC)c2)C1=O (stereo not given) | 1.8µM
COCC(=O)NC[C@@H]1C=C(C)[C@H](CC(=O)N2CCCC2)C[C@H]1C(C)C | -
CN(C(=O)c1ccc[nH]c1=O)C1CCc2nn(C)c(=O)n2CC1 (stereo not given) | -
COc1ccc(Nc2cc(C(=O)NCCCN(C)Cc3ccccc3)c3ccccc3n2)c(OC)c1 | -
Cc1ccc(CNC(=O)CSc2ccc(-c3sc(-c4ccccc4)nc3C)nn2)cc1 | -
CCN(CC)C(=O)c1sc(NC(=O)C(C)Sc2nc(-c3ccccc3)cc(C(F)(F)F)n2)c(C(=O)OC)c1C (stereo not given) | 0.355µM
SMILES | Pf Dd2 growth
N#Cc1cccc(C(=O)NCC(=O)N2CCCCCNC(=O)CC2c2ccccc2)c1 (stereo not given) | -
CC(C)NC(=O)C[C@@H]1C[C@H]2O[C@H](CNC(=O)NC3CCCCC3)[C@@H](O)[C@H]2O1 | -
COc1ccccc1NC(=O)C1CCCN(c2nnc(C)c3c(C)n(-c4ccccc4)nc23)C1 (stereo not given) | -
CC(C)(C)NC(=O)N[C@H](Cc1ccccc1)C(=O)N1CCOCCNC(=O)CC1 | -
CCOC(=O)C1CCN(c2nc3c(S(=O)(=O)c4ccccc4)nnn3c3ccc(Cl)cc23)CC1 | 8.91µM
O=C(COc1ccccc1)NC1CCc2n[nH]c(=O)n2CC1 (stereo not given) | -
Cc1noc(-c2cccc(OC3CN(C(=O)NC4CCCCC4)C3)c2)n1 | -[5.79 µM]
Cc1ccc(C(=O)N(Cc2ccco2)Cc2sccc2C)cc1 | -
COc1ccc(CCNC(=O)c2ccc3c(c2)ncn3-c2ccc(C(C)C)cc2)cc1OC | 11µM
CC(C)NC(=O)N[C@H]1C[C@@H](Cc2cc(CCO)on2)C1(C)C | -
Cc1noc2ccc(-c3ccccc3Oc3ccccc3)nc12 | -
Cc1noc(C2CC3(CCN(C(=O)CCc4c(C)nn(C)c4C)CC3)CN2C)n1 (stereo not given) | -
O=C(Nc1ccc(C(F)(F)F)cc1)N1CCC2(CC1)C(=O)NCN2Cc1ccc(Cl)cc1 | -
O=C(Cn1nc2n(c1=O)CCCC2)NCc1ccc2c(c1)OCO2 | -
Cc1ccc(CNC(=O)CSc2nc3n[nH]c(C)c3c(=N)n2-c2ccccc2Cl)cc1 | 3.5µM
COc1cccc(CC(=O)N2CCCCCCNC(=O)CC2)c1 | -
CN1CCC(OCCCn2ccnc2-c2ccccc2C(=O)O)CC1 | -
COC(=O)c1ccc(OCC2c3cc(OC)c(OC)cc3CCN2C(=O)c2ccccc2C)cc1 (stereo not given) | 11µM
COc1cc(C2c3c(-c4cc(C)ccc4O)n[nH]c3C(=O)N2CCCO)ccc1OCCC(C)C (stereo not given) | 3.2µM
COc1ccc(C2(C(=O)N3CCC(F)CC3)CCOCC2)cc1 | -
